The test addresses Dual specificity protein phosphatase 3 (Homo sapiens) (UniProt P51452). Description: inhibition of human DUSP3 activity – biochemical, absorbance, uHTS, primary screen (AID 1654). Conditions: recombinant VHR phosphatase, pNPP absorbance, at 13.3 µM, hits give high values.

Molecules are shown by their SMILES. Out of some 290,000 compounds screened, about 1,500 (0.52%) were called active. Shown is part of a subset that was picked to be rich in actives. Unmarked numbers belong to inactive results. Cut-off read from the data, not from the text of the source: active = inhibition above about 50%; inactive = the rest.

Chain of Dual specificity protein phosphatase 3 (Homo sapiens) (P51452 whole entry, looked up): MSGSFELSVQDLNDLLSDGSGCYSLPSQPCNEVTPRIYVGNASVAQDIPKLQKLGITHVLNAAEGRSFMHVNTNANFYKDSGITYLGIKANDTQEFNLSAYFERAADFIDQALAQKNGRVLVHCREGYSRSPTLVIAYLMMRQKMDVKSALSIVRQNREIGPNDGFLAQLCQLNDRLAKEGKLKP

Usually inhibition stands for the change of the read-out against control, counted positive when it falls. Take `Cc1ccc(S(=O)(=O)Nc2nc(C)cc(-n3nc(C)cc3C)n2)cc1`: the inhibition is 28.3%.

As for `CCOc1ccc(-c2noc(CCC(=O)NC3CCCC3)n2)cc1OC`, the inhibition was 27.7%. The value for `CC1CCN(C(=O)/C(=C\c2ccccc2F)NC(=O)c2ccccc2)CC1` was 18.5%; that for `COc1ccc(OC)c(C(O)c2nc3ccccc3n2C)c1` (stereo not drawn) was 57% (active); that for `C=CCN1C(=O)C2(OCCCO2)c2cccc(Cl)c21` was 19.2%. For `CC(=O)N1CCc2cc(S(=O)(=O)NC3CCCCC3)ccc21` the value was -7.7%; for `CCOC(=O)c1ccc2[nH]c3c(c2c1)CCCC3NC=O` (stereo not drawn), 5.2%. For `N#Cc1ccccc1CN1C(=O)S/C(=C/c2cccn2-c2cccc(C(=O)O)c2)C1=O` the value was 50.3% (active); for `Cc1cc(=O)oc2c3c(cc(OCC(=O)NCc4ccccn4)c12)OC(C)(C)CC3`, -2.9%; for `Cc1c(CC(=O)NCCCCCC(=O)O)c(=O)oc2cc3occ(-c4ccccc4)c3cc12`, -11%. In the case of `CC(C)CCNC(=O)C1CCCN(S(=O)(=O)c2ccc(F)cc2)C1` (stereo not drawn), the inhibition is 53.4% (active). For `Cc1noc(C)c1CCC(=O)N1CCCC(CO)(Cc2ccccc2)C1` (stereo not drawn), the inhibition is 5.7%. For `CN(Cc1ccccc1)CC(O)COc1ccc(CNCc2cc3ccccc3s2)cc1` (stereo not drawn) the value was 55.5% (active). The value for `CS(=O)(=O)C1=NN2C(=N)/C(=C\c3ccc(OCCOc4ccccc4)cc3)C(=O)N=C2S1` was 26.8%; that for `O=c1c(-c2cccc(Cl)c2)c[nH]n1-c1ccccc1` was 12.5%. The value for `CCN1CCN(C2CCCCC2NS(=O)(=O)c2ccc(Cl)cc2)CC1` (stereo not drawn) was 11.4%.

For the compound `O=C(CNC(=O)c1cccnc1)N/N=C/c1cccnc1`, the inhibition is 17.2%. For `CC(=O)N1c2ccc(S(=O)(=O)N3CCCC(C(=O)NCc4ccc(Cl)cc4)C3)cc2CC1C` (stereo not drawn) the value was 52.7% (active); for `CCCn1cc(S(=O)(=O)c2ccc(C)cc2)c(=O)c2cc(OCC)ccc21`, -25.6%. The value for `COc1ccc(NC(=O)Cn2c(-c3ccc(OC)cc3)cn(-c3ccc(C)cc3)c2=O)cc1` was 6.2%.

`N#Cc1c(-c2ccccc2)nc(SCc2ccc([N+](=O)[O-])cc2)[nH]c1=O`: the inhibition is 4.1%. In the case of `O=c1c2c(-c3ccccc3)ccnc2[nH]n1-c1ccccc1`, the inhibition is 55.5% (active). For `COc1cccc(NC(=O)C2C(c3ccccc3)C2(Cl)Cl)c1` (stereo not drawn) the value was -7.8%; for `CCCCOP(=O)(c1ccc(N(C)C)cc1)C(O)c1cc(OC)ccc1OC` (stereo not drawn), 6.1%. The value for `CCOc1ccc(CC(=O)NC2CCN(Cc3ccccc3)CC2)cc1` was 51% (active); that for `Cc1cc(C)cc(N(CCC#N)C(=O)CN2C(=O)NC3(CCCC3)C2=O)c1` was -12.4%. The value for `O=c1[nH]cnc2c1c(-c1ccccc1)cn2-c1ccc(F)cc1` was -6.9%.

In the case of `O=C1CCC(C(=O)N2CCCCO2)CN1Cc1cccc(C(F)(F)F)c1` (stereo not drawn), the inhibition was 23.9%. For `Cc1cc(C)cc(NC(=S)NCCCN2CCOCC2)c1` the value was -2.7%; for `CN(CC(=O)Nc1ccc(Cl)cc1)C(=O)CNC(=O)c1ccc2ccccc2c1`, 27.9%. The value for `CC1(C)C2CCC1(CS(=O)(=O)NCCc1c[nH]c3ccccc13)C(=O)C2` (stereo not drawn) was -8.1%; that for `CCn1nnnc1SCC(=O)Nc1ccc(N(C)C)cc1` was 54.4% (active). The value for `Cc1ccc(-n2[nH]c(C)c(/C=N/N3C(=O)c4cccc5cccc(c45)C3=O)c2=O)cc1` was 20.9%.

`CC(=O)N1CCCc2cc(S(=O)(=O)N3CCCC(C(=O)NCc4ccc(Cl)cc4)C3)ccc21` (stereo not drawn): the inhibition was 5.3%. For `COCCCNC(=O)C1CC(=O)N(c2ccc(C)cc2)C1` (stereo not drawn) the value was 3.4%. The value for `O=C(C(NS(=O)(=O)c1cccc2nsnc12)c1ccccc1)N1CCN(c2ccccn2)CC1` (stereo not drawn) was 52.7% (active). Turning to `CN(CC(=O)Nc1c(Cl)cccc1Cl)C(=O)c1ccncc1`, the inhibition is 2.5%.

As for `CCOCCCNCc1ccc(OCc2ccc(F)cc2)c(OC)c1`, the inhibition is 23.4%. For `Cc1cc(OC(=O)c2ccc(OC(C)C)cc2)c([N+](=O)[O-])c(=O)[nH]1` the value was -18%; for `Cc1ccc(S(=O)(=O)NCC2CCC(C(=O)N3CCOCC3)CC2)cc1` (stereo not drawn), 52% (active); for `CCOc1ccc(NC(=S)N2CCC(NC(=O)c3ccccc3)CC2)cc1`, 20.4%. The value for `COc1cccc(CNCc2ccc3c(c2)OCO3)c1` was 3.6%; that for `CCN(CC)c1ccc(/C=N/NC(=O)CNC(=O)c2cccnc2)cc1` was -4.7%. For `Cc1c(C(=O)NCCCc2ccccc2)cccc1[N+](=O)[O-]` the value was 22.5%. `CC1CN(C(=S)Nc2ccc(Br)cc2Cl)CC(C)O1` (stereo not drawn): the inhibition was 15%. For `Cc1ccc(CS(=O)(=O)CCC(=O)NCc2ccc(F)cc2)cc1` the value was 57.9% (active); for `Cn1c(CCc2ccccc2)nnc1SCC(N)=O`, 2.3%; for `Cc1ccc(C(NC(=O)N2CCCC2)C(Cl)(Cl)Cl)cc1F` (stereo not drawn), 51.3% (active).

The record behind these values is PubChem BioAssay AID1654 (Sanford-Burnham Center for Chemical Genomics, 2009).
